Source: PubChem BioAssay (NCATS)
Results filed as inconclusive are left out. Where a call stands in place of a potency, no number is given. A number with no mark means an inactive call. Calls of active or inactive are those of the source. Calls follow the shape of the dose curve; as a rule, active = well fitted curve in the direction sought with a large enough effect; inconclusive = small, poorly fitted or top-dose-only effect, or another doubt; inactive = no such curve, though single readings can be large; an effect the other way counts as inactive or inconclusive.

Key:
[1] = molecular target: N-terminal Xaa-Pro-Lys N-methyltransferase 1 (Homo sapiens) (UniProt Q9BV86); assay: qHTS Assay for Inhibitors of N-terminal methyltransferase 1 (NTMT1): LOPAC validation of the NTMT1 SAHH-coupled ThioGlo3 Assay (AID 1347143);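 also: SAH from peptide methylation measured as thiol fluorescence via SAHH coupling and ThioGlo3; nearly all actives have a fitted effect of over 70% in size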; also: potency is read from the fitted curve at half-maximal effect
N-terminal Xaa-Pro-Lys N-methyltransferase 1 (Homo sapiens), sequence (Q9BV86 whole entry, looked up): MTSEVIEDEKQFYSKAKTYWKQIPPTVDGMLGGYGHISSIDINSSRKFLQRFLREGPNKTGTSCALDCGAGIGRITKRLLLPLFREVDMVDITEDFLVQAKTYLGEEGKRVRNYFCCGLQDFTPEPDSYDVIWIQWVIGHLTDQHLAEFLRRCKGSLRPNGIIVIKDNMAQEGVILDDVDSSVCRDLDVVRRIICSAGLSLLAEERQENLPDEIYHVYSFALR
How it was run: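 NTMT1 125nM + cpds (various conc.), 1 min RT; add SAM 100uM/SAHH 10uM/ThioGlo3 15uM (addition mix). SAHH-coupled thiol detection, Ex340/Em450, t0 and 30 min RT; signal normalized to background. LOPAC 1280-cpd pilot.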

[2] = system: Zika virus NS2B-NS3 protease (unlinked); assay: Optimization of GU AMC qHTS for Zika virus inhibitors: Unlinked NS2B-NS3 protease assay (AID 1347151); also: nearly all actives have a fitted effect of over 80% in size; also: potency is read from the fitted curve at half-maximal effect; as to activity change, negative = inhibition: series mostly up to about 52 µM
How it was run: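 In this qHTS, compounds acted on 25 nM unlinked Zika NS2B–NS3 in pH 8.0 Tris/Tween buffer. Cleavage of an AMC peptide ran 15 min at room temperature, to about 20% conversion.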

[3] = system: Zika virus NS2B-NS3 protease; assay: Primary screen GU AMC qHTS for Zika virus inhibitors (AID 1347154); also: nearly all actives have a fitted effect of over 70% in size
How it was run: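 Fluorogenic AMC-substrate cleavage by noncovalent NS2B-NS3 protease complex (25 nM, pH 8.0 Tris buffer with Tween 20) followed for 15 minutes at room temperature (~20% conversion). Percent inhibition from ex340/em450 signal change, fitted by 4-parameter Hill equation.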

[4] = molecular target: Lysine-specific demethylase 5B (Homo sapiens) (UniProt Q9UGL1); assay: Optimization screen for KDM5B Histone Demethylases FDH coupled qHTS against the LOPAC library (AID 1347166)
Lysine-specific demethylase 5B (Homo sapiens), sequence (Q9UGL1 whole entry, looked up): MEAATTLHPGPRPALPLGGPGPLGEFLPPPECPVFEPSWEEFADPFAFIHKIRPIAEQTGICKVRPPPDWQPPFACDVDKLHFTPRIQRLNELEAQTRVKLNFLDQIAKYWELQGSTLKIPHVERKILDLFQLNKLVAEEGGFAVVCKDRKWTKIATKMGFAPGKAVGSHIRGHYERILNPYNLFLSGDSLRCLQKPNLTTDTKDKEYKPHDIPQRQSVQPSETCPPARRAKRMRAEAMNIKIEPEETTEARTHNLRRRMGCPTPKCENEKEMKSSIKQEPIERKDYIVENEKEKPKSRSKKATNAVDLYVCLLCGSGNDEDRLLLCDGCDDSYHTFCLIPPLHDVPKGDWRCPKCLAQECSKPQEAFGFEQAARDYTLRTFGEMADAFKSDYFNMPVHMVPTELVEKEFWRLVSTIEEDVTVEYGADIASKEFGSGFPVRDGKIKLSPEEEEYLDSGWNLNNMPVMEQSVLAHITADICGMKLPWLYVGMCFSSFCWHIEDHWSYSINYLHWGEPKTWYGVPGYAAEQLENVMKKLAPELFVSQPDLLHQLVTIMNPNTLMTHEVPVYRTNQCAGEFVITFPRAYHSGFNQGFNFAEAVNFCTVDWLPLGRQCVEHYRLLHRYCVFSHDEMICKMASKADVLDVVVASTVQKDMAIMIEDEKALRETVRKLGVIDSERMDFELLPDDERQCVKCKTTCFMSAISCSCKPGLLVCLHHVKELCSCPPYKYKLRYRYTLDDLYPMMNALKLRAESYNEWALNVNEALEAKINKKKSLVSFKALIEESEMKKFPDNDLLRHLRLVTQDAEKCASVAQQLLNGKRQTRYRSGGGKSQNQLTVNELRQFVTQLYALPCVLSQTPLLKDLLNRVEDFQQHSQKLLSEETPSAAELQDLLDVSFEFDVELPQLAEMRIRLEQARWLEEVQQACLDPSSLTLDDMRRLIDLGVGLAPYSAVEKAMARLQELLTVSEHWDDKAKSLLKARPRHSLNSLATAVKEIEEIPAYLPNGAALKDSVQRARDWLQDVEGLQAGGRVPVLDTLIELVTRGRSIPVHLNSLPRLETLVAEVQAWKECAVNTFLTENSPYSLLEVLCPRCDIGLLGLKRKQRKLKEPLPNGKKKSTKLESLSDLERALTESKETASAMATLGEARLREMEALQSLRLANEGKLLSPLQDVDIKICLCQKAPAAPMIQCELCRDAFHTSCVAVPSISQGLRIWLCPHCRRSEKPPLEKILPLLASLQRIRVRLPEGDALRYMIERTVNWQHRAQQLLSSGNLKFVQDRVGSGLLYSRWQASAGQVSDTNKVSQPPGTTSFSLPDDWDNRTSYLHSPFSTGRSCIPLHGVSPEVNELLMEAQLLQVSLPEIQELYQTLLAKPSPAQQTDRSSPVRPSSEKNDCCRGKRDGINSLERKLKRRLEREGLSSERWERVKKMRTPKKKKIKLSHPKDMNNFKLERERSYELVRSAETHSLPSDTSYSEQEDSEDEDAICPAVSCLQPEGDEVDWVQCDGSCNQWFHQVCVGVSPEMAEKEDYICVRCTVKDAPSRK
How it was run: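 KDM5BDeltaAP (200nM final) in 50mM HEPES pH 7.5, 0.01% Tween-20 was preincubated with compound for 10 min at room temperature. A substrate mix of 12.5uM H3K4Me3, 25uM a-ketoglutarate, ascorbate, Fe2+, NAD+ and formaldehyde dehydrogenase was then added. NADH fluorescence (340/450 nm) was read initially and after 30 min.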

## COCCCC/C(=N\OCCN)c1ccc(C(F)(F)F)cc1
[1]
  Potency: inactive
[2]
  Potency: inactive
[3]
  outcome: inactive
[4]
  Potency: inactive

## CCN1CCC[C@H]1CNC(=O)c1c(O)c(Cl)cc(Cl)c1OC
[1]
  Potency: 50.1 µM (active)
[3]
  outcome: inactive

## Cc1ccc(Cl)c(Nc2ccccc2C(=O)O)c1Cl
[1]
  Potency: inactive
[3]
  outcome: inactive
[4]
  Potency: inactive

## CCCC(C(=O)OCCN(CC)CC)(c1ccccc1)c1ccccc1
[1]
  Potency: inactive
[2]
  Potency: inactive
[3]
  outcome: inactive
[4]
  Potency: inactive

## CCCCCCCC/C=C\CCCCCCCC(=O)NCc1ccc(O)c(OC)c1
[1]
  Potency: inactive
[3]
  outcome: inactive
[4]
  Potency: inactive

## CN1C(=O)CC[C@H]1c1cccnc1
[1]
  Potency: inactive
[3]
  outcome: inactive

## NC(N)=NC(=O)Cc1c(Cl)cccc1Cl
[1]
  Potency: inactive
[2]
  Potency: inactive
[3]
  outcome: inactive
[4]
  Potency: inactive

## CC(C)(C)c1ccc(C(=O)CCCN2CCC(OC(c3ccccc3)c3ccccc3)CC2)cc1
[1]
  Potency: inactive
[2]
  Potency: inactive
[4]
  Potency: inactive

## COCCc1ccc(OCC(O)CNC(C)C)cc1 (stereo unspecified)
[1]
  Potency: inactive
[2]
  Potency: inactive
[3]
  outcome: inactive
[4]
  Potency: inactive

## COC(=O)C1=C(C)NC(C)=C(C(=O)OC(C)(C)CN(C)CCC(c2ccccc2)c2ccccc2)C1c1cccc([N+](=O)[O-])c1 (stereo unspecified)
[1]
  Potency: inactive
[4]
  Potency: inactive

## CCNC(=O)N1CCN(CCCC(c2ccc(F)cc2)c2ccc(F)cc2)CC1
[2]
  Potency: inactive
[3]
  outcome: inactive

## CNCCCN1c2ccccc2CCc2ccccc21
[2]
  Potency: inactive
[3]
  outcome: inactive
[4]
  Potency: inactive

## NC(=Nc1ccccc1)Nc1ccccc1
[3]
  outcome: inactive

## CCc1c(C)[nH]c2c1C(=O)C(CN1CCOCC1)CC2 (stereo unspecified)
[2]
  Potency: inactive
[3]
  outcome: inactive
[4]
  Potency: inactive

## CN1CCN(CC(=O)N2c3ccccc3C(=O)Nc3cccnc32)CC1
[2]
  Potency: inactive
[3]
  outcome: inactive
[4]
  Potency: inactive

## CC(=O)[C@]1(O)Cc2c(O)c3c(c(O)c2[C@@H](O[C@H]2C[C@H](N)[C@H](O)[C@H](C)O2)C1)C(=O)c1ccccc1C3=O
[2]
  Potency: inactive
[3]
  outcome: inactive

## O=C(O)CN(CCOCCOCCN(CC(=O)O)CC(=O)O)CC(=O)O
[2]
  Potency: inactive
[3]
  activity change, negative = inhibition: -0.967% [at 0.59 µM]
[4]
  Potency: inactive

## CCCCNc1c(C(=O)OCC)c(C)nc2c1cnn2CC
[2]
  Potency: inactive
[3]
  outcome: inactive
[4]
  Potency: inactive

## C#CCN(C)CCCOc1ccc(Cl)cc1Cl
[2]
  Potency: inactive
[3]
  outcome: inactive
[4]
  Potency: inactive

## Cc1scc2c1N(C(=O)CN1CCN(C)CC1)c1ccccc1NC2=O
[2]
  Potency: inactive
[3]
  outcome: inactive

## Cc1ccc(=O)n(-c2ccccc2)c1
[2]
  Potency: 26.7 µM (active)
[3]
  outcome: inactive

## Fc1ccc(C(c2ccc(F)cc2)N2CCN(C/C=C/c3ccccc3)CC2)cc1
[2]
  Potency: inactive
[3]
  outcome: inactive
[4]
  Potency: inactive

## c1cnc(N2CCN(Cc3ccc4c(c3)OCO4)CC2)nc1
[2]
  Potency: inactive
[3]
  outcome: inactive
[4]
  Potency: inactive

## CCn1cc(C(=O)O)c(=O)c2cc3c(cc21)OCO3
[2]
  Potency: 23.8 µM (active)
[3]
  outcome: inactive

## COc1cc2c(cc1OC)-c1cc(=Nc3c(C)cc(C)cc3C)n(C)c(=O)n1CC2
[3]
  outcome: inactive

## OCCN1CCN(CCCN2c3ccccc3C=Cc3ccccc32)CC1
[2]
  Potency: inactive
[3]
  outcome: inactive
[4]
  Potency: inactive

## COc1ccc2c(c1OC)C(=O)O[C@@H]2[C@H]1c2c(cc3c(c2OC)OCO3)CCN1C
[2]
  Potency: inactive
[3]
  outcome: inactive
[4]
  Potency: inactive

## Cc1ccc(S(=O)(=O)NC(=O)NN2CCCCCC2)cc1
[2]
  Potency: inactive
[3]
  outcome: inactive

## OCCN1CCN(CC/C=C2/c3ccccc3Sc3ccc(C(F)(F)F)cc32)CC1
[2]
  Potency: inactive
[3]
  outcome: inactive

## CCCCNc1ccc(C(=O)OCCN(C)C)cc1
[2]
  Potency: inactive
[3]
  outcome: inactive
[4]
  Potency: inactive

## CC1=C(C)C(=O)C(CCCCC#CCCCC#CCO)=C(C)C1=O
[3]
  outcome: inactive

## CN(C)CCCN1c2ccccc2Sc2ccc(C(F)(F)F)cc21
[2]
  Potency: inactive
[3]
  outcome: inactive
[4]
  Potency: inactive

## CN(C)C/C=C(/c1ccc(Br)cc1)c1cccnc1
[2]
  Potency: inactive
[3]
  outcome: inactive
[4]
  Potency: inactive

## CCCCOCCOCCOCc1cc2c(cc1CCC)OCO2
[3]
  outcome: inactive

## C[N+](C)(C)CCCCCCCCCC[N+](C)(C)C
[2]
  Potency: inactive
[3]
  outcome: inactive

## CCN(CC)CCCN(c1ccccc1)C1Cc2ccccc2C1
[2]
  Potency: inactive
[3]
  outcome: inactive

## Cc1cccc(C)c1NC(=O)C(C)N (stereo unspecified)
[2]
  Potency: inactive
[3]
  outcome: inactive
[4]
  Potency: inactive

## CCn1nc(C(=O)O)c(=O)c2cc3c(cc21)OCO3
[3]
  outcome: inactive
[4]
  Potency: inactive

## CSc1ccc(C(=O)c2[nH]c(=O)[nH]c2C)cc1
[2]
  Potency: inactive
[4]
  Potency: inactive

## CCN(CC)CCOCCOC(=O)C1(c2ccccc2)CCCC1
[2]
  Potency: inactive
[3]
  outcome: inactive

## COCC(=O)O[C@]1(CCN(C)CCCc2nc3ccccc3[nH]2)CCc2cc(F)ccc2[C@@H]1C(C)C
[2]
  Potency: inactive
[3]
  outcome: inactive
[4]
  Potency: inactive

## CCc1cccc(N(C)C(N)=Nc2cccc3ccccc23)c1
[2]
  Potency: inactive
[3]
  outcome: inactive
[4]
  Potency: inactive

## Cc1cc(C)c(/C=C2\C(=O)Nc3ccccc32)[nH]1
[3]
  outcome: inactive
[4]
  Potency: inactive

## O=C1CC2(CCCC2)CC(=O)N1CCCCN1CCN(c2ncccn2)CC1
[2]
  Potency: inactive
[3]
  outcome: inactive
[4]
  Potency: inactive

## Cc1nc2ccccn2c(=O)c1CCN1CCC(C(=O)c2ccc(F)cc2)CC1
[3]
  outcome: inactive

## CC(C)NCC(O)c1cc(O)cc(O)c1 (stereo unspecified)
[2]
  Potency: inactive
[3]
  outcome: inactive
[4]
  Potency: inactive
